{"source": "PubChem BioAssay (NCI)", "note": "About 83,000 compounds went through this panel and 20% of them were active in at least one assay; those are over-represented in the sample as a whole.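 In brief: 96-well plates, 48 h treatment, single concentration, percent growth endpoint.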 A number with no mark means an inactive call. Active and inactive are the calls of the source."}
{"tested_on": "UO-31 renal", "assay": "NCI-60 one-dose screen, 48 h (100 = growth as untreated, 0 = no growth, -100 = all killed)", "details": "10 µM unless noted", "description": "Growth inhibition of the UO-31 human tumor cell line is measured as a screen for anti-cancer activity. Cells are grown in 96 well plates and exposed to the test compound for 48 hours. Compounds are tested at a single concentration, which is 10^-5 M for most compounds. The reported endpoint is percent growth (GI% or GIPRCNT), where numbers from 0 - 100% represent growth inhibition, and numbers from -100% - 0 represent cell death. For example, a value of 40 represents 60% growth inhibition. A value of 0 means no net growth occurred over the course of the experiment. A value of -40 indicates 40% of cells at the beginning of the experiment died by the end of the experiment. A value of -100 means all cells are dead at the end of the experiment.\nNCI-60 Human Tumor Cell Lines Screen was performed using the standard one-dose NCI protocol, which is described in more detail at https://dtp.cancer.gov/discovery_development/nci-60/default.htm.\nCompounds with GIPRCNT values below 10 were considered active. Activity score was based on GIPRCNT using the following formula: […]\nScore is 0 for GIPRCNT values of 100 or above, 50 for GIPRCNT values of 0, and 100 for GIPRCNT values of -100."}
{"smiles": "CC1=C(C)C[C@]2(C(=O)O[C@H]3CCCC[C@@H]32)[S@](=O)C1", "growth": "91.2%"}
{"smiles": "COC(=O)c1cc(=O)nc(N/N=C/c2ccccc2O)s1", "growth": "61.4%"}
{"smiles": "CCCC[N+](C)(N)CCCC", "growth": "91.7%"}
{"smiles": "Nc1nc2c(c3cnccc13)C(c1cccc(Cl)c1)Cc1cnccc1-2", "note": "(stereo not given)", "growth": "26.1%"}
{"smiles": "COC(=O)/C=C/c1cc(O)c2oc(-c3ccc(O)c(O)c3)c(C(=O)OC)c2c1", "growth": "22.6%"}
{"smiles": "CCCCCSc1ccc2nc(NC(=O)OCC)sc2c1", "growth": "38.3%"}
{"smiles": "CCCCCCCCCC[N+](C)(C)C", "growth": "72.9%"}
{"smiles": "N#Cc1ccc(NC2c3ccccc3CC2O)cc1", "note": "(stereo not given)", "growth": "83.1%"}
{"smiles": "COC(=O)/C(Br)=C/c1c[nH]c2ccc(Br)cc12", "growth": "46.7%"}
{"smiles": "Cc1c(CN(C)C)cc(C(C)C)cc1C(C)C", "growth": "108%"}
{"smiles": "CC1=C(C)C(=O)C(C(C)C2=C(C)C(=O)C(C)=C(C)C2=O)=C(C)C1=O", "growth": "83.8%"}
{"smiles": "Cc1nc2ccccc2c(=O)n1-c1cccc(OCc2cn(-c3cccc(O)c3)nn2)c1", "growth": "68.2%"}
{"smiles": "COc1cc(-c2cc3cnccc3c3nc(N)c4ccncc4c23)cc(OC)c1OC", "growth": "11.9%"}
{"smiles": "COC(=O)c1ccc2[nH]c(O)c(C(=Nc3ccc(N(C)C(=O)CN4CCN(C)CC4)cc3)c3ccc(N)cc3)c2c1", "growth": "75.6%"}
{"smiles": "Cc1ccc(NC(=O)CCl)cc1Cl", "growth": "98.5%"}
{"smiles": "O=C(N/N=C/c1cc(Cl)ccc1O)C(=O)N/N=C/c1cc(Cl)ccc1O", "growth": "48.2%"}
{"smiles": "CC[N+](C)(C)N", "growth": "89.8%"}
{"smiles": "CCCCCCCCCCCCc1ccc([N+](CC)(CC)CC)cc1", "growth": "78.7%"}
{"smiles": "CC(=O)N1N=C(c2ccc(Cl)cc2)CC1c1cn(-c2ccccc2)nc1-c1ccc([N+](=O)[O-])cc1", "note": "(stereo not given)", "growth": "107%"}
{"smiles": "O=C1C=C(OCC=C(C(F)(F)F)C(F)(F)F)c2ccccc2C1=O", "growth": "49.9%"}
{"smiles": "COc1ccc(/C(=C(\\c2ccccc2)[N+](=O)[O-])c2ccc(OCCN3CCCC3)cc2)cc1", "growth": "28.1%"}
{"smiles": "O=C(CCl)c1ccc2c(c1)CCCC2", "growth": "91.2%"}
{"smiles": "Oc1ccc(CN(Cc2ccc(C(F)(F)F)cc2)Cc2ccc(O)c3ncccc23)c2cccnc12", "growth": "4.59% (active)"}
{"smiles": "Clc1ccc(N/N=C/c2ccccn2)nc1", "growth": "-12% (active)"}
{"smiles": "CC(C)OC(=O)c1ccc2n1CCCc1cnc(Nc3ccccc3)nc1-2", "growth": "64.2%"}
{"smiles": "CC(Br)c1nc2ccccc2cc1C(N)=O", "note": "(stereo not given)", "growth": "92.6%"}
{"smiles": "CCCCCC(=C/c1ccccc1)/C=N/N=C(N)N", "growth": "-53.2% (active)"}
{"smiles": "O=C(Oc1ccccc1)c1ccccc1Cl", "growth": "96.7%"}
{"smiles": "Cn1cnc2nc[nH]c2c1=S", "growth": "71.2%"}
{"smiles": "CCCNC(=O)Oc1ccc(/C(=C(/CC)Cc2ccccc2)c2ccc(OCCN(CC)CC)cc2)cc1", "growth": "51.5%"}
{"smiles": "CC(=O)N(N=O)c1ccc([N+](=O)[O-])cc1Cl", "growth": "57.3%"}
{"smiles": "COc1cc(OC)c2c(=O)cc(-c3ccccc3)oc2c1", "growth": "70.2%"}
{"smiles": "CCCCCCCCCCCC(=O)OC(C)C(=O)Nc1ccccc1", "note": "(stereo not given)", "growth": "78.2%"}
{"smiles": "Nc1ccc(N=Nc2ccccc2)c2cc(S(=O)(=O)O)ccc12", "growth": "86.7%"}
{"smiles": "O=C1c2ccccc2CCc2ccccc21", "growth": "84%"}
{"smiles": "C[C@@H](c1ccc2c(c1)[nH]c1ccc(Cl)cc12)c1nc2ccc(Cl)cc2[nH]1", "growth": "58%"}
{"smiles": "COc1ccc(-c2cc(C#N)c(NNC(C)=O)[nH]2)cc1", "growth": "96.2%"}
{"smiles": "Cc1ccccc1-n1c(C)nc2cc(NC(=O)c3ccc(Cl)cc3)ccc2c1=O", "growth": "77.8%"}
{"smiles": "O=Nc1c(-c2c(O)[nH]c3cc(Br)ccc23)[nH]c2ccccc12", "growth": "-28.9% (active)"}
{"smiles": "CCN(CC)CCCC(C)Nc1c(C)cnc2cc(Cl)c(C)cc12", "note": "(stereo not given)", "growth": "66.8%"}
